Hits are enriched below; roughly 1.8% of the tested compounds scored in any of these assays.
GLP-1R inv ag: qHTS of GLP-1 Receptor Inverse Agonists (Inhibition Mode); Glucagon-like peptide 1 receptor (Homo sapiens), P43220; HEK293 GLP-1R CRE-luciferase, luminescence, 24 h; GLP-1R form is constitutively active; Potency, µM (highest dose often 38.3 µM), usual class: inhibitors; 410,000 compounds, 1.6% hits; AID 624417, 2012; further: nearly all actives have a fitted effect of over 55% in size
Target sequence (P43220 whole entry, looked up): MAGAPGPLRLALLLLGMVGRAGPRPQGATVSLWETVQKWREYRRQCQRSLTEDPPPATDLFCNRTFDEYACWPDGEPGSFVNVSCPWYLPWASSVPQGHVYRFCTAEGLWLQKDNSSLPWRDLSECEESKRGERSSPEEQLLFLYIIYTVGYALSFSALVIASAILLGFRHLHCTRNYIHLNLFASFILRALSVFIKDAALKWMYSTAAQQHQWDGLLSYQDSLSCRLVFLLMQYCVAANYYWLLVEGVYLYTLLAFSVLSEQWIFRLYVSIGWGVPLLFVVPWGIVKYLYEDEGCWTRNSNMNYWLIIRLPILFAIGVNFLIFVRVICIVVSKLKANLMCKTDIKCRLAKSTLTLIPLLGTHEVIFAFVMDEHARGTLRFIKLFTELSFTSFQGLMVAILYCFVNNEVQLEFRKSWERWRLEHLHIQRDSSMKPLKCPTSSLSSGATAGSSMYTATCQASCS
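Inverse agonism was detected as reduced cAMP-driven luciferase luminescence after 24 h compound treatment. The cells were HEK293 clones expressing constitutively active human GLP-1R with the reporter. Reporter-only and GPR119 cell lines served as counterscreen controls.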
HEK293 tox: qHTS of GLP-1 Receptor Inverse Agonists: Cytotox Screen; HEK293 cAMP-luciferase reporter cells, luminescence, 24 h; Potency, µM (doses to about 38.3 µM), most hits filed as inhibitors; 410,000 compounds, 0.13% hits;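 further: loss of luciferase light is scored as toxicity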
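Here, cytotoxicity is scored as loss of luminescence. The MLSMR collection was tested on cells seeded in medium containing 10% Nu serum, with a 24 hr compound exposure preceded by 12 hours of culture.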
GLP1R ag: qHTS of GLP-1 Receptor Agonists. 380,000 compounds, 0.007% hits. Glucagon-like peptide 1 receptor (Homo sapiens), P43220. Potency, µM (top dose mostly 45.6 µM), hits mostly activators. HEK293 GLP-1R CRE-luciferase, luminescence, 4-6 h; cells express a hypersensitive GLP-1R form
GCN5L2 inh: qHTS Assay for Inhibitors of GCN5L2; Histone acetyltransferase KAT2A (Homo sapiens), Q92830; GCN5L2 HAT assay, ThioGlo1 CoA-SH fluorescence; Potency, µM (doses to about 58.9 µM), most hits filed as inhibitors; 390,000 compounds, 0.21% hits
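Preincubate 20nM GCN5L2 with compound 15 min, RT → add 50uM ThioGlo1 + 75uM H3(1-25) + 70uM acetyl-CoA → read fluorescence 0 and 20 min. Primary qHTS; fluorescent artifacts likely.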
RGS4 inhibitor: Inhibitors of Regulator of G Protein Signaling (RGS) 4: qHTS | Regulator of G-protein signaling 4 (Homo sapiens), P49798 | Transcreener GDP fluorescence polarization, RGS4-accelerated GTP hydrolysis | Potency, µM (series often up to 114 µM), most hits filed as inhibitors | 390,000 compounds, 0.039% hits | AID 504845, 2011; further: nearly all actives have a fitted effect of over 75% in size
Target sequence (P49798 whole entry, looked up): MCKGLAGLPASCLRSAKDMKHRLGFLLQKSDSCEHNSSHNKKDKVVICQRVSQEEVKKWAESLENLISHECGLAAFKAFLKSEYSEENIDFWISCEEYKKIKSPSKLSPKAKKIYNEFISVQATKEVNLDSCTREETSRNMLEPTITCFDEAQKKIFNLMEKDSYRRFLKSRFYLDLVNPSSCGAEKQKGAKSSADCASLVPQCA
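MLSMR compounds (23 nl, pin-transferred) preincubated 10 min at room temperature with a 500nM (2x) first reagent, then RGS4 at 900nM (2x) plus Transcreener GDP mix added; fluorescence polarization (620/688 nm) read before and after 90 min at 30 °C.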
PTHR1 ag: qHTS for PTHR1 Agonists: Primary Screen; Parathyroid hormone/parathyroid hormone-related peptide receptor (Homo sapiens), Q03431; HEK293 GP2 PTHR1 cells, GloSensor cAMP luminescence, 1 h; Potency, µM (series often up to 115 µM), usual class: activators; 410,000 compounds, 0.075% hits; AID 743266, 2014; further: nearly all actives have a fitted effect of over 55% in size
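HEK-293-derived GP2 cells expressing PTHR1 and a GloSensor cAMP reporter, 3,000/well, plated overnight, given luciferin plus IBMX (each 0.5 mM as added) for 1 h at 37 °C, then compound for 1 h at 37 °C. Luminescence was read after 15 min at room temperature.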
Hits are given with their value; – = inactive; ? = inconclusive; · = not tested or not shown; [ ] = remark or other dose. The call rests on the fitted dose curve; in most records, active means well fitted curve in the direction sought with a large enough effect; inconclusive means small, poorly fitted or top-dose-only effect, or another doubt; inactive means no such curve, though single readings can be large; an effect the other way counts as inactive or inconclusive.

SMILES	GLP-1R inv ag	HEK293 tox	GLP1R ag	GCN5L2 inh	RGS4 inhibitor	PTHR1 ag
COc1cc2sc(-c3ccccc3OC)c(-c3ccc(OCCN4CCCCC4)cc3)c2cc1OC	?	–	–	–	–	–
CCCCCCc1cc2cc(S(=O)(=O)c3ccc(Cl)cc3)c(=O)oc2cc1O	?	–	–	–	–	–
CCOc1cccc2sc(N(CCCN(C)C)C(=O)c3ccc(S(=O)(=O)N(C)CC4CCCO4)cc3)nc12 (stereo not given)	?	–	–	–	–	–
Cc1ccc(Cl)cc1N1CCN(C(=O)C2CCCN(Cc3nc(-c4cccc(Cl)c4)oc3C)C2)CC1 (stereo not given)	4µM	–	·	–	–	–
CCCOc1ccc(C2C(=O)N(C3CCCCC3)CC(=O)N2CCc2ccccc2)cc1OC (stereo not given)	–	–	·	–	–	–
CC(C)COCc1ccc(O)c2ncccc12	3.98µM	?	–	–	–	–
CCOC(=O)N1CCN(c2ccncc2S(=O)(=O)N2CCCCC2)CC1	–	–	–	–	–	–
COc1ccc(Cl)cc1N1C(=O)/C(=C\c2sccc2C)N=C1SCC(=O)NC1CC1	8.9µM	–	–	–	–	–
COc1cccc(OCc2cc(C(=O)N(C)Cc3nc4ccccc4[nH]3)no2)c1	?	–	–	–	–	–
O=C(NCCn1cc(SCc2ccccc2)c2ccccc21)c1c(F)cccc1F	10µM	–	–	–	–	–
CCOC(=O)/C(=N/Nc1ccc(OC)cc1)N1CCCc2ccccc21	4.5µM	–	–	–	–	–
CCc1ccc2occ(CC(=O)N(Cc3ccccc3)C3CCS(=O)(=O)C3)c2c1 (stereo not given)	?	–	·	–	–	–
CC(=O)c1ccc2c(c1)C1C=CCC1C(C(=O)O)N2 (stereo not given)	–	–	–	?	?	–
Cc1ccc(C(=O)C(c2ccccc2)N2Cc3ccccc3C2=N)cc1 (stereo not given)	?	–	–	–	–	–
Fc1ccc(Nc2c3c(nc4ccccc24)CCC3)cc1	?	–	–	–	–	–
CCCn1c(O)c(/C=C2\C=NN=C2c2ccccc2)sc1=S	–	–	–	2.2µM	–	–
O=C1NC[C@H](CCCCN2C[C@H](Cc3ccc(O)cc3)N(CCc3ccccc3)C(=O)C2=O)N(CC2CCCCC2)C1=O	–	–	–	·	·	?
O=C(CC1C(=O)N(c2ccccc2)C(=S)N1c1ccccc1)c1ccccc1 (stereo not given)	?	–	–	–	–	–
CN1CCC(n2[nH]c(-c3ccccc3)c(Cc3ccccc3)c2=O)CC1	11µM	–	–	·	–	–
Cc1cccc(C)c1OCc1nc2ccccc2c(=O)n1/N=C/c1c[nH]c2ccccc12	2.82µM	–	–	–	–	–
COc1ccc(CCNC(=O)C2CC2)cc1OC	–	–	–	–	–	–
c1ccc(C(c2nnnn2Cc2ccco2)N2CCN(c3nc4ccccc4s3)CC2)cc1 (stereo not given)	7.9µM	–	–	–	–	–
O=C1C(Cc2ccccc2)Nc2ncnc(N3CCN(c4ccccc4)CC3)c2N1Cc1ccc(Cl)cc1 (stereo not given)	11µM	–	–	–	–	–
Cc1cc(C)c(-c2csc(NC(=O)/C=C/c3cccs3)n2)c(C)c1	3.2µM	–	–	–	–	–
Cc1ccccc1Cn1c(CN2CCC(C(=O)NCc3ccc(Cl)cc3)CC2)cc2ccccc21	?	–	·	–	–	–
SMILES	GLP-1R inv ag	HEK293 tox	GLP1R ag	GCN5L2 inh	RGS4 inhibitor	PTHR1 ag
COc1ccc(CCNC(=O)C2CCC(C(C)(C)C)CC2)cc1OC (stereo not given)	10µM	–	–	–	–	–
O=C(c1cc(-c2cccc(Br)c2)nc2ccccc12)N1CCCC1	10µM	–	–	?	–	–
CC(C)(C)c1ccc(C(=O)N2CCC(=O)N(C(COCc3ccccc3)Cc3ccccc3)CC2)cc1 (stereo not given)	?	?	–	–	–	–
COc1ccccc1NC(=O)N1CCC(NC(=O)C(Cc2ccccc2F)NC(C)=O)CC1 (stereo not given)	–	–	–	–	–	–
COCCNC(=S)N(CCc1c(C)[nH]c2ccc(Cl)cc12)Cc1cccs1	2.51µM	?	–	–	–	–
CN(C)CCCNC(=O)c1cc(C(=O)c2ccccc2)c[nH]1	–	–	–	–	–	–
CN(CC1COc2ccccc2O1)C(=S)NC1CCCCC1 (stereo not given)	5.01µM	–	–	–	–[11.4 µM]	–
Cc1cc(Cl)ccc1OCC(=O)N(Cc1ccco1)Cc1ccccc1F	11µM	–	·	–	–	–
CCOc1ccccc1CN1CCN(Cc2cc3ccccc3[nH]2)CC1CCO (stereo not given)	10µM	–	–	–	–	–
COc1ccc(OCC(=O)N2CCCC(CO)(CCOc3ccccc3)C2)cc1 (stereo not given)	?	–	–	–	–	–
CCSc1n[nH]c(=S)s1	–	–	–	31.6µM	–	–
Cc1cccc(C)c1NC(=O)c1cc(S(=O)(=O)N2CCCc3ccccc32)ccc1F	3.2µM	–	·	–	–	–
CCOC(=O)c1cc(S(=O)(=O)N2CCN(c3ccccc3F)CC2)[nH]n1	–	–	–	–	–	–
CCN1CCN(C(c2cccc(Cl)c2)c2c(O)cc(C)n(CCOC)c2=O)CC1 (stereo not given)	–	–	·	–	–	–
COC(=O)c1[nH]c2ccc(C)cc2c1NS(=O)(=O)c1ccc(F)c(C)c1	10µM	–	–	?	–	–
O=C(Oc1ccc(Cl)c2cccnc12)c1cccnc1	3.16µM	?	–	–	–	–
O=C(CCN1CCCC1)Nc1cccc(Br)c1	–	–	–	–	–	–
Cc1ccc(-c2nc3c(cnn3-c3ccccc3)c(=O)n2-c2cccc(Cl)c2)cc1	4.47µM	–	·	–	–	–
CCN(CC)C(=O)N1c2ccccc2C=Cc2ccccc21	5.6µM	–	–	–	–	–

Screening results as filed in PubChem BioAssay.
